# Test results reported in PubChem BioAssay AID624273 (Broad Institute, 2012).
# Among all 1,000 compounds or so, about 230 (23%) were called active. Another 1% or so got no clear call; they are omitted. The list shows a part of the results. Results with a measured potency or affinity are listed apart. A number with no mark means an inactive call. How the calls were made is not given here.
# Target: Long-chain-fatty-acid--AMP ligase FadD28 (Mycobacterium tuberculosis (strain ATCC 25618 / H37Rv)) (UniProt P9WQ59)
# Assay: inhibitors of FadD28 bisubstrate probe binding, dose response, biochemical, fluorescence polarization, cherry-pick (AID 624273)
# Settings: series mostly up to 50 µM; activity change, negative = inhibition: at the top concentration
# Chain of Long-chain-fatty-acid--AMP ligase FadD28 (Mycobacterium tuberculosis (strain ATCC 25618 / H37Rv)) (P9WQ59 whole entry, looked up): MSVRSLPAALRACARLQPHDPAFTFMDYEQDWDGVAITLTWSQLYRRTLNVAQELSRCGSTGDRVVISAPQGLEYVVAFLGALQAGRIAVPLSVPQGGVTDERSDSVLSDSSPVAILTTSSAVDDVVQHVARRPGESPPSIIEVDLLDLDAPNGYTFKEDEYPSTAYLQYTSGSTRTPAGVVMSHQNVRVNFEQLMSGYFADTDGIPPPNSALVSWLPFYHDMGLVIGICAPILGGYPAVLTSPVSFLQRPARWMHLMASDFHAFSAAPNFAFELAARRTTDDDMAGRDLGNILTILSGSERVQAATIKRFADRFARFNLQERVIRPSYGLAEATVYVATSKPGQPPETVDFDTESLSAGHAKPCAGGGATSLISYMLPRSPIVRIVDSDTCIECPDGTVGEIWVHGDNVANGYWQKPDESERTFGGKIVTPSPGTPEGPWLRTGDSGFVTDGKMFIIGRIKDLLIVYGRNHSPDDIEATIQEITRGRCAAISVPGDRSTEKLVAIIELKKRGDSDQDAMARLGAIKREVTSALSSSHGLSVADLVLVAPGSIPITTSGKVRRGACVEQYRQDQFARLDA
row,Compound,"activity change, negative = inhibition [%]"
1,CC(=O)NNC(=S)Nc1cccc(F)c1,-7.85
2,Cc1cccc(NC(=O)NNC(=O)c2ccc3ccccc3c2O)c1,-20.9
3,Cc1ccc(SCCN2CCN(C)CC2)cc1,-0.503
4,Cn1ncnc2c(=O)n(C)c(=O)nc1-2,5.7
5,CN(C)c1cccc(NC(=O)c2ccco2)c1,-6.62
6,COc1ccccc1NC(=O)c1ccc2c(c1)C(=O)N(c1ccccc1OC)C2=O,-0.908
7,COCCCN1CN(S(=O)(=O)c2ccc(Cl)cc2)c2nc3ccccc3nc21,-64.5
8,CC1CCCC(C)N1CCCNC(=O)c1ccc2nc(N3CCOCC3)sc2c1 (stereo unspecified),0.187
9,O=C(Nc1nc2ccc(SC(F)F)cc2s1)c1ccc(NS(=O)(=O)c2ccc(F)c(F)c2)cc1,1.67
10,COc1ccc(OC)c(NC(=O)c2ccc(NC(C)=O)cc2)c1,-6.61
11,COc1ccc(C(=O)NNC(=O)C(=O)NCc2ccccc2)cc1,0.399
12,Cc1ccc(C)c(C(=O)C(C)OC(=O)c2cccn2C)c1 (stereo unspecified),3.23
13,O=C(CN1C(=O)c2ccccc2C1=O)N(CCO)Cc1ccccc1,-6.65
14,CCCc1nc(N)c(C#N)c(-c2ccco2)c1CC,-6.34
15,O=C(COC(=O)c1cccs1)Nc1cccc(S(=O)(=O)N2CCOCC2)c1,-0.358
16,COc1ccc(S(=O)(=O)N2CCCCCC2)cc1C(=O)NCc1cccs1,-23.6
17,CCOC1=C(C#N)CC2(CC1)c1ccccc1-c1ccccc12,-7.12
18,Cc1ccc(C)n1C(CC(=O)O)c1ccc(C#N)cc1 (stereo unspecified),-2.01
19,O=C1C2CC=CCC2C(=O)N1c1ccc(NCCc2ccc(O)cc2)c([N+](=O)[O-])c1 (stereo unspecified),-6.2
20,C=CCOc1cccc(C2C(C(=O)c3ccc(C)o3)=C(O)C(=O)N2CCCn2ccnc2)c1 (stereo unspecified),-6.12
21,CC(=O)Nc1sc(N/N=C\c2ccccc2)nc1-c1cccs1,-6.1
22,O=C(O)c1cc(N/N=C/c2c[nH]c3ccccc23)ccc1Cl,-0.396

row,Compound,"activity change, negative = inhibition [%]"
1,COc1ccc(Cl)cc1NC(=S)N(Cc1ccc(C(=O)O)cc1)Cc1ccc(OC)c(OC)c1,-26.1
2,CN1CCCC(C(=O)c2ccc(-c3ccccc3)cc2)C1 (stereo unspecified),-3.14
3,COc1cc(C(C)=O)ccc1OC(=O)N(C)c1ccccc1,-7.74
4,O=C(O)c1ccc(N/N=C/C2=Cc3ccccc3OC2)cc1,-7.18
5,Cc1ccc(S(=O)(=O)N2CCN(C(=O)COC(=O)Cc3cccc(C(F)(F)F)c3)CC2)c(C)c1,-8.44
6,Cc1c(N=Cc2c(O)n(CCc3ccc(F)cc3)c(=O)[nH]c2=O)c(=O)n(-c2ccccc2)n1C,-5.99
7,Cc1ccc(C)c(C(O)c2ncc(-c3ccccc3F)[nH]2)c1 (stereo unspecified),-0.658
8,CC1=C(C(=O)OCc2ccccc2)C(c2ccccc2Cl)NC(=O)N1C (stereo unspecified),1.09
9,OC1(c2ccccc2)c2ccccc2-c2ncccc21 (stereo unspecified),0.098
10,COc1ccc(Cn2c(O)c(C=Nc3ccccc3C(=O)O)c3ccccc3c2=O)cc1,-11.9
11,O=C(CNC(=S)N(Cc1ccccc1)Cc1cccnc1)N1CCOCC1,2.04
12,CC(C=NNc1ccc([N+](=O)[O-])cn1)=Cc1ccccc1,-3.77
13,Fc1ccc(-n2cc(-c3ccccc3)c3c(N4CCOCC4)ncnc32)cc1,-3.99
14,FC(F)(F)c1cccc(NC(=S)N2CCN(c3ccccn3)CC2)c1,-5.38
15,O=C(NNc1ccc(C2CCCCC2)cc1)C(O)(c1ccccc1)c1cccs1 (stereo unspecified),-7.02
16,O=C(Cc1c(F)cccc1Cl)NC1CCN(Cc2ccccc2)CC1,-2.88
17,O=C(O)c1[nH]c2ccccc2c1C(c1cccc(O)c1)c1c(C(=O)O)[nH]c2ccccc12,-0.575
18,Cc1[nH]c2ccccc2c1C(=O)CN1CCSCC1,-5.36
19,COc1ccc(OC)c(C2CC(=O)Nc3c2c(=O)[nH]c2ncnn32)c1 (stereo unspecified),-4.84
20,CC(Oc1ccc(Cl)cc1Cl)c1nc(-c2ccc(NC(=O)c3ccco3)cc2)no1 (stereo unspecified),2.14
21,O=c1[nH]c(=S)[nH]c(O)c1/C=C1\C=Nc2ccccc21,-3.93
22,CCOC(=O)C(O)(C1C(=O)CC(C)(C)CC1=O)C(F)(F)F (stereo unspecified),-8.07

row,Compound,"activity change, negative = inhibition [%]"
1,O=C1CC(c2cc(F)ccc2F)c2cc3c(cc2N1)CCC3 (stereo unspecified),-3.23
2,OC1(c2ccc3c(c2)OCO3)CCN(Cc2ccccn2)CC1,-0.883
3,C[C@@H]1CN([C@H](C)CO)C(=O)c2cc(NC(=O)Nc3ccc(C(F)(F)F)cc3)ccc2O[C@H]1CN(C)C(=O)Nc1ccc(F)cc1,-0.926
4,CCN(C(=O)CSc1nnc(SC)s1)c1c(N)n(Cc2ccccc2)c(=O)[nH]c1=O,-4.76
5,O=C(CCCCn1c(=O)c2ccccc2n(CC(=O)Nc2ccc(F)cc2)c1=O)NCc1ccco1,-18.9
6,CCN(CC)S(=O)(=O)c1cc(C(=O)Nc2cc(Cl)ccc2N2CCN(C)CC2)ccc1Cl,-17
7,CCCCCCCCCCCCCCCCCCNc1ccn(C2OC(COP(=O)(O)OCC3OC(n4cc(F)c(=O)[nH]c4=O)CC3O)C(O)C2O)c(=O)n1 (stereo unspecified),0.561
8,S=C(Nc1ccccc1)N1CCN(c2ccc(N3CCOCC3)nn2)CC1,-4.53
9,COc1ccccc1CN1CCN(C(=O)c2ccco2)CC1,-5.09
10,N#CC1(NC(=O)COC(=O)C2=COCCO2)CCCCC1,-1.19
11,COc1cc(/C=C2\C(=O)ON=C2c2ccccc2)cc(Br)c1O,-5.09
12,Cc1ccccc1-c1cc(C(=O)N2CCCC2)c2ccccc2n1,7.43
13,CC(=O)Nc1cnc(-c2ccc(O)cc2C)cn1,1.39
14,CCOc1ccc(CNC(=O)CCc2cn(C)c3ccccc23)cc1OC,-4.76
15,O=C(c1cc2cc(F)ccc2[nH]1)N1CCc2ccccc2C1,-16.4
16,COc1ccc(NC(=O)c2ccccc2NS(C)(=O)=O)cc1OC,-3.77
17,COc1ccc(-c2coc3c(C(=O)Nc4cccc(C(C)=O)c4)cccc23)c(C)c1,-0.536
18,CCN(CC(=O)Nc1c(F)cccc1F)C(=O)Cc1ccccc1,-2.25
19,N#CC1=C(N)OC2=C(C(=O)CCC2)C1c1cc2c(cc1Cl)OCO2 (stereo unspecified),-6.31
20,COc1ccc(-c2coc3cc(O[C@@H]4O[C@H](CO)[C@@H](O)[C@H](O)[C@H]4O)ccc3c2=O)cc1,-3.03
21,Cc1ccc(OCc2n[nH]c(=S)n2-c2ccc(Br)cc2)cc1,-6.22
22,Cc1ccc2c(c1)N(C(=O)NC1CCCCC1)C(C)(C)CC2C (stereo unspecified),-2.78

row,Compound,"activity change, negative = inhibition [%]"
1,COc1ccc(-n2nnnc2SCC(=O)Nc2ccccc2N2CCOCC2)cc1OC,-5.58
2,COc1cc([N+](=O)[O-])ccc1NC(=S)NC(=O)CC(C)(C)C,-11.9
3,Cc1ccc(C(=O)N2CCCC2)cc1S(=O)(=O)N1CCOCC1,-10.9
4,COc1ccc(S(=O)(=O)N2CCCCCC2)cc1NC(=O)c1ccccc1S(C)(=O)=O,-4.29
5,Cc1cc(NCC(=O)Nc2ccc(C)c(S(=O)(=O)N3CCOCC3)c2)ccc1Br,-7.05
6,O=C(Nc1ccc(NC(=O)c2cc([N+](=O)[O-])ccc2N2CCOCC2)cc1)c1cccs1,-10.1
7,Cc1ccc(NC(=O)COC(=O)c2cccc(OC(F)F)c2)cc1S(=O)(=O)N1CCCCC1,-4.36
8,O=C(c1cc(COc2ccc3c(c2)CCCC3)on1)N1CCCC1,-13.7
9,O=C(c1cccc(C(F)(F)F)c1)N1CCN(CCc2ccccc2)CC1,3.31
10,Cc1[nH]n(-c2ccc(Cl)cc2)c(=O)c1C=Nc1ccc(S(=O)(=O)N2CCOCC2)cc1,-0.291
11,O=C(Cn1cc(S(=O)(=O)Cc2cccc([N+](=O)[O-])c2)c2ccccc21)N1CCOCC1,-3.46
12,COC(=O)c1cc(S(=O)(=O)Nc2ccsc2C(=O)OC)oc1C,-7.11
13,Cc1nnc(SCC(=O)Nc2ccc(F)cc2)n(N)c1=O,-5.63
14,O=C1/C(=C/c2ccco2)SC(=S)N1CCC(=O)N1CCCCC1CCO (stereo unspecified),-10.4
15,N#Cc1ccccc1NC(=O)CNc1ccc(Cl)c(C(F)(F)F)c1,-2.52
16,COc1cc2c(cc1OC)C(=O)C(Br)CC2 (stereo unspecified),-9.76
17,O=C(O)CSC(C(=O)Nc1ccc(C(F)(F)F)cc1)c1ccccc1 (stereo unspecified),-8.44
18,COCc1[nH][nH]c(=O)c1C=Nc1ccc(C(F)(F)F)cc1,-12.3
19,NS(=O)(=O)c1ccc(NC(=O)c2ccc3c(c2)OCO3)cc1,-3.68
20,Cc1nonc1C(=O)N/N=C/c1ccc([N+](=O)[O-])o1,-12.6
21,COC(=O)[C@]1(Cc2ccccc2)N[C@H](CN(C)S(=O)(=O)c2ccc(-c3ccccc3)cc2)[C@@H]2C(=O)N(C)C(=O)[C@@H]21,-27.4
22,COc1cccc(CN(C)C(=O)CC2C(=O)NCCN2C2Cc3ccccc3C2)c1 (stereo unspecified),1.96

row,Compound,"activity change, negative = inhibition [%]"
1,COc1cc(/C=C/c2ccc3cccc(O)c3n2)cc(OC)c1OC,-5.24
2,Cc1ccn2c(Nc3ccccc3C)c(-c3ccccn3)nc2c1,-4.56
3,Cc1nn(Cc2ccc(F)cc2)c2sc(C(=O)Nc3ccccc3N3CCOCC3)cc12,-3.07
4,O=C1CCCC(=NNC(=O)c2cc3ccccc3cc2O)C1,3.46
5,O=C(O)CCC(=O)Nc1ccc(C(=O)OCC(=O)c2ccc(Cl)cc2)cc1,-18.5
6,Cn1nc(CC(=O)NC2CCCCCCCCCCC2)c2ccccc2c1=O,-3.2
7,O=C(Nc1cccc([N+](=O)[O-])c1)NC1CCCCCCC1,-11.6
8,FC(F)Sc1ccc(NC(=S)NCc2ccccc2)cc1,-12.6
9,O=C(COC(=O)c1nc(Cl)ccc1Cl)NCc1ccccc1,-10.5
10,CCCC(C(=O)NCCC(C)C)N(Cc1ccccc1)C(=O)c1snc(C(N)=O)c1N (stereo unspecified),-8.21
11,O=S(=O)(CCN1CCN(c2ccccc2O)CC1)c1cc(Cl)ccc1Cl,-5.55
12,COc1ccc(NC(=O)Nc2ccc3c(c2)C(=O)N([C@@H](C)CO)C[C@@H](C)[C@@H](CN(C)S(=O)(=O)c2cccs2)O3)cc1,-15.6
13,CCN(CC)c1ccc(NC(=O)Nc2ccc(C(C)=O)cc2)cc1,-9.89
14,O=C(NN=Cc1ccc(N(CCCl)CCCl)cc1)c1cccnc1,-10.7
15,COc1ccc(Cl)cc1C(=O)Nn1c(-c2cccs2)nc2ccccc2c1=O,-10.4
16,O=C(Nc1ccc(F)cc1F)NC1CCCCCCC1,-10.6
17,CCOc1ccc(N=C2SC(C(=O)Nc3ccccc3C#N)C(N)=C2C(=O)Nc2ccc(Cl)cc2)cc1 (stereo unspecified),-2.7
18,CCOc1ccc(NC(=O)Cn2sc3nc(C)cc(C)c3c2=O)cc1,1.98
